# Assay outcomes: PubChem, several laboratories
# Shown are actives, neighbours in structure and some others; about 3.7% of the full set was active somewhere.
# tim10-1 inh – inhibits growth of tim10-1 mutant yeast | inhibition, % at 20 µM | AID 463190 | actives 2.2% (n = 330,000) | S. cerevisiae tim10-1 ts strain growth, BacTiter-Glo, 24 h;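 active means inhibition of at least 40%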;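 further: mutant grown at 25 °C; 0% = DMSO wells with yeast and 100% = wells holding no yeast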
# TIM10 inh – growth inhibitors of TIM10 yeast strain | AID 463195 | actives 1.4% (n = 330,000) | inhibition, % at 10 µM | S. cerevisiae TIM10 strain growth, BacTiter-Glo luminescence, 24 h;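 active means inhibition of 40% or more at the single tested concentration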;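 further: wild-type TIM10 isogenic control strain grown at permissive 25 °C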
# V-ATPase pHluor – yeast V-ATPase proton transport regulation by pHLuorin; S. cerevisiae, pHLuorin cytosolic pH fluorescence; response, % at 10 µM; actives 0.37% (n = 350,000); in the data active means response mostly above about 7.3%, no sharp cut-off; inactive means mostly below about 5.4%; further: actives read high
# tim23-1 inh – tim23-1 yeast growth inhibition; S. cerevisiae tim23-1 growth, BacTiter-Glo luminescence, 24 h; inhibition, % at 20 µM; actives 1.3% (n = 330,000); AID 463212;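 active means growth inhibition of the mutant yeast at or above 50%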;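 further: temperature-sensitive mutant grown at 25 °C; plate controls were DMSO-treated mutant yeast for no effect and medium wells lacking yeast for full effect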
# PfHsp90 yeast 2 – inhibits growth of yeast expressing Plasmodium falciparum Hsp90; S. cerevisiae expressing PfHsp90, BacTiter-Glo ATP, 48 h; yeast lacking PDR1 and PDR3 efflux regulators; inhibition, % at 9.4 µM; actives 0.32% (n = 310,000); AID 504621;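 active means every replicate shows inhibition above about 80%, whatever the replicate mean, limit read from the data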;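 further: 0% = DMSO neutral controls and 100% = 20 µM radicicol positive controls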
# tim10 confirm – TIM10 yeast growth inhibition, confirmed | inhibition, % at 10 µM | actives 63% (n = 4,600) | AID 463215 | shares compounds with TIM10 inh | S. cerevisiae tim10 strain growth, BacTiter-Glo luminescence, 24 h;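 active means inhibition of yeast growth at or above a set limit in either of two replicates at 10 µM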;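 further: this counterscreen used the strain with wild-type TIM10; 0% = yeast with DMSO and 100% = medium wells lacking yeast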
# * hit, by the source's call; · = not tested or not shown.
SMILES,tim10-1 inh,TIM10 inh,V-ATPase pHluor,tim23-1 inh,PfHsp90 yeast 2,tim10 confirm
O=C(CN1CCC(O)(c2cccc(F)c2)CC1)NCCc1c[nH]c2ccccc12,-10,-19,-2,8,27,·
Cc1ccc(C)c(NC(=S)N2CCN(c3cccc(C(F)(F)F)c3)CC2)c1,19,-17,0,-4,-87,·
Nc1cc(S(=O)(=O)C(F)(F)F)ccc1C(=O)O,-11,-20,-2,-1,-5,·
OC1CNc2c(ccc3ccccc23)C1 (stereo not given),·,·,-3,·,23,·
COc1cc(/C=C/c2cc[n+](C)cc2)ccc1OCC(=O)Nc1ccc(Cl)c(Cl)c1,4,42*,-7,22,-2,16
COc1ccccc1C1Nc2cccc3cccc(c23)N1,21,9,-1,26,10,·
Oc1ccccc1CN1CCN(C(O)(c2ccccc2)c2ccccc2)CC1,16,43*,4,28,21,52*
N#Cc1ccccc1CSc1nc2ccsc2c(=O)n1Cc1ccccn1,9,12,-1,20,-91,·
COC(=O)c1ccc(NC(=S)NC(=O)C2CCC2)cc1,35,22,-1,50,6,·
Oc1ccccc1C(Nc1nccs1)c1ccc2cccnc2c1O (stereo not given),4,-4,3,38,12,·
COc1cc(C)ccc1Oc1ncnc(N)c1[N+](=O)[O-],19,7,-1,20,1,·
O=C(SCc1c(O)c2ccccc2oc1=O)c1ccccc1,·,·,0,·,·,·
COc1ccccc1CCC(=O)Oc1ccccc1C#N,25,26,-1,39,-4,·
CCN1CCN(C(CNS(=O)(=O)c2ccc(F)cc2)c2cccnc2)CC1 (stereo not given),-21,-5,-2,-15,-12,·
O=C(NCc1ccco1)c1ccc(OC2CCN(Cc3ccccn3)CC2)cc1,·,·,2,·,·,·
CC1(C)CC(=O)N(c2ccc(Cl)c(Cl)c2)C(=O)C1,-11,9,2,2,5,·
COc1ccc(CCCC(=O)N/N=C/c2cccc(OC)c2O)cc1C,6,55*,0,35,-4,-10
O=C1NC(=Nc2ccccc2Cl)S/C1=C\c1cccc([N+](=O)[O-])c1O,31,14,-3,34,-177,·
CC(=O)c1c(C(C)=O)c(C)n(NC(=O)c2cccnc2)c1C,9,89*,-1,14,8,7
COC(=O)C1=C(C)N(c2ccc(C)c(C)c2)/C(=C/c2cccs2)C1=O,23,50*,-1,40,-4,47*
CCCCN(CCCC)C(=S)NC(=O)c1ccccc1Cl,39,48*,-2,44,2,-16
Cc1[nH]n(S(=O)(=O)Cc2ccccc2)c(=O)c1N=Nc1ccccc1Cl,37,41*,2,45,6,22
CN(C)c1ccc(NC(=O)CCN2CCN(c3ccccn3)CC2)cc1,7,-3,-1,3,9,·
CCNc1nc(N)c(C(=O)c2ccc(Cl)s2)s1,33,44*,1,21,-1,41*
Cc1ccccc1CS(=O)(=O)Cc1ccc(C(=O)NCCCN2CC(C)CC(C)C2)o1 (stereo not given),-8,95*,3,0,16,-3
SMILES,tim10-1 inh,TIM10 inh,V-ATPase pHluor,tim23-1 inh,PfHsp90 yeast 2,tim10 confirm
Cc1nn(-c2ccccc2)c(N)c1N=Nc1ccc(Cl)cc1,34,44*,-2,12,24,32*
S=C(NCCc1ccccc1)Nc1ccc(Br)cn1,-3,17,2,27,-8,·
CC1CN(CC(O)COC(c2ccc(Cl)cc2)c2ccc(Cl)cc2)CC(C)O1 (stereo not given),32,46*,1,35,7,40*
Cc1cc(NC(=O)c2cccc(Oc3ccccc3)c2)n[nH]1,37,61*,1,3,18,66*
C[C@@H]1CCCCO[C@H](CN(C)C(=O)Cc2ccccc2)[C@@H](C)CN([C@H](C)CO)C(=O)c2cc(N(C)C)ccc2O1,·,·,-1,·,·,·
CCOc1ccccc1/C=N/n1c(C2CCCCC2)n[nH]c1=S,13,43*,0,37,-36,50*
c1ccc(-c2cc3ccccc3[nH]2)cc1,23,15,-2,40,12,·
O=c1oc(-c2ccccc2)nc2sc3c(c12)CCC3,37,42*,-1,35,1,24
Cc1cc(-c2nnc(SCC(=O)Nc3ccccc3)n2C)no1,3,54*,3,8,1,-4
O=c1oc2ccccc2c(Nc2cccc3ccccc23)c1[N+](=O)[O-],31,49*,-4,39,1,36*
Cc1ccc(S(=O)(=O)N2C[C@H]3[C@H]4C(=O)N(c5ccccc5)C(=O)[C@H]4C[C@H](OC(=O)NCc4ccccc4F)[C@@]3(O)C2)cc1,·,·,1,·,·,·
O=C(c1cc2sccc2n1Cc1ccc(F)cc1)N1CCN(c2nc3ccccc3s2)CC1,32,43*,1,26,4,19
O=C(/C=C/c1ccc2ccccc2n1)c1cc(Br)ccc1O,34,52*,3,35,-14,31*
C=C(C(=O)c1ccccc1)C(NC(C)(C)C)c1ccccc1 (stereo not given),·,·,-4,·,-37,·
Nc1cccc2c1C(=O)N(CCOc1ccc(F)cc1)C2=O,-2,14,1,9,-26,·
COc1ccc(N2CC(C(=O)N[C@H](C(=O)NC(C)c3ccccc3)C(C)C)CC2=O)cc1 (stereo not given in full),20,9,15,11,-17,·
CCOc1cc(/C=C2/C(=O)ON=C2C)ccc1OCc1ccc(F)cc1,40,43*,-30,46,-42,25
COc1ccc(CNC(=S)N/N=C(\C)c2ccc(OC)cc2)cc1,34,44*,-1,-11,-5,44*
O=C(NCCCN1CCOCC1)c1cccc(NS(=O)(=O)c2ccc(Br)cc2)c1,2,4,-3,-19,25,·
CCn1c(/C=C/c2ccccc2F)nc2ccccc2c1=O,34,18,-2,44,-3,·
Cc1ccc(C(=O)NCC(=O)NCC(c2cccs2)N(C)C)cc1C (stereo not given),9,0,-2,5,-9,·
FC(F)(F)c1nnc(-c2ccccc2)nc1Sc1ccccc1,36,45*,1,43,2,22
O=C(O/N=C1/CCCc2occc21)c1ccc(Cl)cc1Cl,23,44*,-5,14,-6,38*
COc1ccc(/C=N/Nc2nc(Nc3ccccc3)nc(N3CCCCC3)n2)c(OC)c1,30,41*,2,25,4,-32
COc1ccc(-c2ccc(SCC(=O)c3ccccc3)nn2)cc1OC,19,18,-1,-21,-13,·
O=[N+]([O-])c1ccc(NC(=S)NCc2ccc(F)cc2)cc1,36,42*,1,41,-2,42*
